The nature of experiment [1]: AP1 Signaling Pathway (AID 357; active means well fitted curve in either direction with a large enough effect, not every such curve was filed as active;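 further: ME-180 reporter cells stimulated with EGF at its EC50 level; on the % scale 0 is the no-effect control and ±100 the full control effect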). The settings on record: ME-180 AP-1-bla reporter, EGF-induced, beta-lactamase ratio, 5 h; at 7.69 µM (top of the series) unless noted. The method in brief:
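First, ME-180 AP-1-bla cells were cultured overnight at 37 °C in low-serum Opti-MEM. Next, titrated compounds with EC50 EGF were incubated 5 hours. Finally, CCF4 was added for 2.5 hours and the 460/530 nm ratio recorded.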

Experiment [2] deals with Cytochrome P450 1A2 (Homo sapiens) (UniProt P05177). Put plainly: p450-cyp1a2 (AID 410; calls by dose curve; further: potency means the concentration at half of the fitted maximal effect). The method in brief: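 20nM CYP1A2 with 100uM Luciferin-ME (at Km) in 100mM KPO4; compound preincubated 10 min, NADPH regeneration added, 60 min at room temperature. Luciferin quantified by luminescence after detection reagent; normalized to 57 uM furafylline.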
Chain of Cytochrome P450 1A2 (Homo sapiens) (P05177 whole entry, looked up): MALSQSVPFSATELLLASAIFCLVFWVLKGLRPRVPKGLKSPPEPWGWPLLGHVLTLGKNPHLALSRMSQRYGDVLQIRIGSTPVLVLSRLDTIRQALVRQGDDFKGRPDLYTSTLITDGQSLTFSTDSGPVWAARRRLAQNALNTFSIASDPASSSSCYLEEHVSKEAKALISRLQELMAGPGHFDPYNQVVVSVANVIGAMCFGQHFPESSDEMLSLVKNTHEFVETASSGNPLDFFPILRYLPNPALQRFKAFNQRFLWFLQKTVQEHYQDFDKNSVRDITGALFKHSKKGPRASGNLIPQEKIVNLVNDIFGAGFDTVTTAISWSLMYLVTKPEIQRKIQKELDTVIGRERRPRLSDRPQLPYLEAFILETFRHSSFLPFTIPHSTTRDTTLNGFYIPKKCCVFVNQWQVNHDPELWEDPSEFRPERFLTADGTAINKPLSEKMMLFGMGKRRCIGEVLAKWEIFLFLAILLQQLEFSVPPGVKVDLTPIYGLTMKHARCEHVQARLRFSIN
The nature of experiment [3]: Stat Signaling Pathway (AID 446; active means well fitted curve in either direction with a large enough effect, not every such curve was filed as active;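 further: ME-180 cervical cancer cells given 40 pM IL-6 alongside compound; SIE-controlled beta-lactamase reporter measured as 460/530 nm FRET emission ratio; on the % scale 0 is the no-effect control and ±100 the full control effect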). Summed up:
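ME-180 cells carrying a SIE-driven beta-lactamase reporter are stimulated with 40 pM IL-6 for 5 h at 37C in the presence of compound. The 460/530 nm FRET substrate ratio is read after 2.5 h at RT. Data are normalised to 300 pM IL-6 and to 125 nM JAK inhibitor controls.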

The target of experiment [4] is Glucocorticoid receptor (Homo sapiens) (UniProt P04150). In words: GR-GFP Redistribution (AID 450;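 active means compounds whose dose series gives a full or clear partial fitted curve of increased nuclear translocation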; further: potency means the concentration at half of the fitted maximal effect). The settings on record: U2OS GR-GFP nuclear translocation, laser cytometry, 2 h.
Chain of Glucocorticoid receptor (Homo sapiens) (P04150 whole entry, looked up, the tested form may be a part): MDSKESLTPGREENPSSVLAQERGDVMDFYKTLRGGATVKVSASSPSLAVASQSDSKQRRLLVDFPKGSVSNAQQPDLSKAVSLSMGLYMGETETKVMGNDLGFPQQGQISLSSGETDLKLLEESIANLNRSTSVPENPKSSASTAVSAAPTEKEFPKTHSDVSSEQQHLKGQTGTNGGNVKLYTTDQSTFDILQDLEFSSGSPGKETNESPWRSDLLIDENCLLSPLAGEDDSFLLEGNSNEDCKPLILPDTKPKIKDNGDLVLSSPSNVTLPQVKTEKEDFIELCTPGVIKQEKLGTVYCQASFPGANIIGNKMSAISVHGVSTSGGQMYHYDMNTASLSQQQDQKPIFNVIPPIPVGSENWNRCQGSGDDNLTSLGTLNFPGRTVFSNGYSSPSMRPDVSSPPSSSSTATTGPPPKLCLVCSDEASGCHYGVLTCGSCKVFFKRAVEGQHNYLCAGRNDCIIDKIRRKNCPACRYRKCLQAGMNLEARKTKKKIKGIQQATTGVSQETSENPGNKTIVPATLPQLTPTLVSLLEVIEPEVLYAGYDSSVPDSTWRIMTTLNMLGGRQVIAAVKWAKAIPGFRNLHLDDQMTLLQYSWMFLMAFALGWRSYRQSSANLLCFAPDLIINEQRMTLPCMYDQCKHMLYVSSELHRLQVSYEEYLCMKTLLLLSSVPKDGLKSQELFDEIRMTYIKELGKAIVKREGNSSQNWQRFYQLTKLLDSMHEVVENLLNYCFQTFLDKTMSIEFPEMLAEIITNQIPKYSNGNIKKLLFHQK
Experiment [5] shares this target. In words: GR-EFC Redistribution (AID 451; calls by dose curve; further: potency means the concentration at half of the fitted maximal effect). The note with it: CHO-K1 GR-EFC translocation, beta-gal luminescence, 2 h. The method in brief: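 CHO-K1 cells expressing nuclear EA and GR-ED fragments of b-gal; compounds titrated up to 46 uM final, 2 h at 37 C. GR nuclear translocation read as complemented b-gal luminescence after 1 h RT detection.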
The target of experiment [6] is Mitogen-activated protein kinase 10 (Mus musculus) (UniProt Q61831). Put plainly: JNK3 AlphaScreen Assay (AID 530; active means well fitted curve in either direction with a large enough effect, not every such curve was filed as active;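 further: kinase came from lysate of stimulated human HepG2 cells; signal reports phosphorylation of biotinylated GST-cJun 1-79 at Ser73 with 10 µM ATP; on the % scale 0 is the no-effect control and ±100 the full control effect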). Summed up:
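Pre-activated (IL-1β/TNFα) JNK3 in HepG2 lysates phosphorylates biotin-GST-cJun(1-79), 10 uM ATP; anti-phospho-cJun(Ser73) AlphaScreen read at room temperature, pH 7.6 Tris buffer. Compounds pre-incubated 15 min as titrations.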
A general note: In Alpha technology, singlet oxygen from a donor bead excites a nearby acceptor bead.

Experiment [7] concerns the target Cytochrome P450 3A4 (Homo sapiens) (UniProt P08684). Put plainly: qHTS Assay for Activators of Cytochrome P450 3A4 (AID 885). Further: nearly all actives have a fitted effect of over 65% in size. The method in brief:
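Human CYP3A4 (20 nM) with Luciferin-PPXE at 25 uM (its KM) in 200 mM KPO4; 10 min compound preincubation, then NADPH regeneration and 60 min reaction at RT. Luciferin read by luminescence; normalized to 57 uM ketoconazole full inhibition.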

For experiment [8], the target named is Cytochrome P450 2D6 (Homo sapiens) (UniProt P10635). In words: qHTS Assay for Inhibitors and Substrates of Cytochrome P450 2D6 (AID 891). Further: potency means the concentration at half of the fitted maximal effect; nearly all actives have a fitted effect of over 60% in size. The method in brief:
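Human CYP2D6 (5 nM) with 30 uM Luciferin-ME EGE (at Km) in 100 mM KPO4, compound preincubated 10 min, then NADPH regeneration system for 60 min at room temperature. Luciferin read by luminescence; normalized to 1.43 uM quinidine.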
In general terms: qHTS replaces the single test concentration by a dilution series.

The target in experiment [9] is Dual specificity protein kinase CLK4 (Homo sapiens) (UniProt Q9HAZ1). Put plainly: qHTS Assay for Inhibitors of CDC-like Kinase 4 (Kinase-Glo Assay) (AID 1770). Further: nearly all actives have a fitted effect of over 65% in size. Further: potency means the concentration at half of the fitted maximal effect. The method in brief:
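Luminescent ATP-depletion read-out (Kinase-Glo) after 4.5 h room-temperature reaction of Clk4 (25 nM final) with RS peptide (100 uM) and ATP (1 uM), pH 7.5 Tris buffer with MgCl2 and DTT.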

The target is the same in experiment [10]. In words: qHTS Assay for Inhibitors of CDC-like Kinase 4 (ADP-Glo Assay) (AID 1771). Further: nearly all actives have a fitted effect of over 70% in size. Further: potency means the concentration at half of the fitted maximal effect. Summed up:
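25 nM Clk4 with 100 uM RS repeat peptide and 1 uM ATP (final) in buffer with 2 mM MgCl2, 0.5 mM EGTA, 2.5 mM DTT, 0.01% Triton X-100; 1 h at room temperature; ADP-Glo luminescence for ADP formed.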

Experiment [11] addresses Ubiquitin carboxyl-terminal hydrolase 1 (Homo sapiens) (UniProt O94782). Put plainly: Inhibitors of USP1/UAF1: Pilot qHTS (AID 504865).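 Further: rhodamine fluorescence freed from ubiquitin-rhodamine substrate followed over time; top concentration of the series differs between compounds; on the % scale 0 is the no-effect control and ±100 the full control effect; nearly all actives have a fitted effect of over 35% in size.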 The method in brief:
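Deubiquitinase activity followed as kinetic rhodamine fluorescence release from 150 nM Ub-Rho. 1 nM USP1/UAF1 with compound, after 15 min room-temperature preincubation, in HEPES pH 7.8 buffer containing TCEP, EDTA, BSA and Tween-20.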

In experiment [12] the target is Lysosomal acid glucosylceramidase (Homo sapiens) (UniProt P04062). Put plainly: Glucocerebrosidase-p2 (AID 348; in the data active means potency below about 10 µM; further: potency means the concentration at half of the fitted maximal effect). The settings on record: purified GBA, blue fluorogenic substrate, 40 min. Summed up: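 Compounds titrated from 0.6 nM upwards against 0.2 nM enzyme in pH 5.9 citric acid/KH2PO4, taurocholate, tween-20; blue fluorogenic substrate 80 uM, 40 min room temperature, stopped and read Ex 365/Em 440 for AC50.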
Chain of Lysosomal acid glucosylceramidase (Homo sapiens) (P04062 whole entry, looked up): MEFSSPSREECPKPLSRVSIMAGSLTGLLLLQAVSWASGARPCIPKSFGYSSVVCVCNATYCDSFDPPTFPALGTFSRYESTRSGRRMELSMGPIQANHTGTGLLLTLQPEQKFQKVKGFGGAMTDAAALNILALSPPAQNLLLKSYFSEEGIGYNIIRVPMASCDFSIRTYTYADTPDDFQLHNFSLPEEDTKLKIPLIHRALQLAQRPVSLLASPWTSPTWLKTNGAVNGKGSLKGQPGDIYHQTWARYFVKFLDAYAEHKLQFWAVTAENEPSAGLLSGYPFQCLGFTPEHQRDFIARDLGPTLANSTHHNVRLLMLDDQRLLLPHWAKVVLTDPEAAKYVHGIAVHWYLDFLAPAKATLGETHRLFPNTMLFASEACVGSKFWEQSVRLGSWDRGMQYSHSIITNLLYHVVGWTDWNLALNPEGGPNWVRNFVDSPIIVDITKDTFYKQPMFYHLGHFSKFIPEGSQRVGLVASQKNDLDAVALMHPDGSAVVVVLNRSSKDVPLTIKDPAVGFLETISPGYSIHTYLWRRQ

The target of experiment [13] is 3',5'-cyclic-AMP phosphodiesterase 4B (Homo sapiens) (UniProt Q07343). Put plainly: qHTS Assay for Inhibitors of PDE-IV (AID 607; active means well fitted activation curve with a large enough effect in the main read-out, with a control signal flat, not every such curve was filed as active; further: % of control where 0% means no effect). The method in brief: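 HEK293 ACTOne cells with CNG channel (1000/well), endogenous PDE4; membrane potential dye, compounds up to 22.9 uM final. Fluorescence Ex 535/Em 590; RO 20-1724 (100 uM final) as reference.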
Chain of 3',5'-cyclic-AMP phosphodiesterase 4B (Homo sapiens) (Q07343 whole entry, looked up): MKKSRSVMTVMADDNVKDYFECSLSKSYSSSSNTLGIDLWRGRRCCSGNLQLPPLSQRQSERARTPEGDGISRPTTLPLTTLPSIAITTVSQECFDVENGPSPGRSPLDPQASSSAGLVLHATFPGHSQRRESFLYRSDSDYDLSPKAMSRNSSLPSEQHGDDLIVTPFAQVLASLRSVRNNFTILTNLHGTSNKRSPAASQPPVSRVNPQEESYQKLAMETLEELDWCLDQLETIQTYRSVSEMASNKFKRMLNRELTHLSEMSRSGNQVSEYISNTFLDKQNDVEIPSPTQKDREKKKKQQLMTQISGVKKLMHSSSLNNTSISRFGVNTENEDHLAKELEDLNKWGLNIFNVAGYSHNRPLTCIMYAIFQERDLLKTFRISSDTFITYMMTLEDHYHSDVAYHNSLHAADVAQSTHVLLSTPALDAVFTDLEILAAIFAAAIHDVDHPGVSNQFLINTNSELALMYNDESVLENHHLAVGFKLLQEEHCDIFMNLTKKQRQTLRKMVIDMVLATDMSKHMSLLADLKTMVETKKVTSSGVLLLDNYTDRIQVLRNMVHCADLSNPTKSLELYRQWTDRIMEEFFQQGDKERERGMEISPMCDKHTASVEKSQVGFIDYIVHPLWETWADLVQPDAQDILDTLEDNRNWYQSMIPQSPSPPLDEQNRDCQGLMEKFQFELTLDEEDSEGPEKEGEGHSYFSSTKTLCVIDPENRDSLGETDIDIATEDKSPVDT
Experiment [14] is described as follows: NFAT Signaling Pathway (AID 444; active means well fitted curve in either direction with a large enough effect, not every such curve was filed as active;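 further: carbachol stimulus at about its EC50 of 1 µM final; on the % scale 0 is the no-effect control and ±100 the full control effect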). The note with it: Jurkat NFAT-bla M1, carbachol, beta-lactamase ratio, 5 h; at 7.69 µM (top of the series) unless noted. Summed up:
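Jurkat cells with NFAT-driven β-lactamase reporter and co-expressed M1 receptor, stimulated with carbachol (final 1 uM, ~EC50), compound titration, 5 h at 37 °C. CCF4 loaded 1 h at RT; 460/530 nm ratio gave %activity and AC50.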

Experiment [15] has as its target Cytochrome P450 2C19 (Homo sapiens) (UniProt P33261). Put plainly: qHTS Assay for Inhibitors and Substrates of Cytochrome P450 2C19 (AID 899). Further: potency means the concentration at half of the fitted maximal effect; nearly all actives have a fitted effect of over 60% in size. The method in brief:
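Signal comes from luciferase acting on luciferin released by CYP2C19-mediated hydroxylation of Luciferin-H EGE, 10uM (KM). Assay mix: 5nM enzyme, 50mM KPO4; 60 min at 37C with NADPH regeneration. Data normalized against 57uM ketoconazole.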

Experiment [16] addresses Dual specificity protein kinase CLK4 (Homo sapiens) (UniProt Q9HAZ1). In words: qHTS Assay for Inhibitors of CDC-like Kinase 4 (ADP-FP Assay) (AID 1795). Further: nearly all actives have a fitted effect of over 60% in size. Further: potency means the concentration at half of the fitted maximal effect. Summed up:
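Kinase activity was measured as ADP production using Transcreener orange tracer (4 nM) and ADP antibody (1 ug/mL) fluorescence polarization, with ADP calculated from a calibration curve. The 1 h reaction contained 6.25 nM Clk4, 1 uM ATP and 100 uM RS peptide at pH 7.5 with Mg2+.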

Experiment [17] has as its target Cytochrome P450 3A4 (Homo sapiens) (UniProt P08684). In words: qHTS Assay for Inhibitors and Substrates of Cytochrome P450 3A4 (AID 884). Further: potency means the concentration at half of the fitted maximal effect; nearly all actives have a fitted effect of over 50% in size. The method in brief:
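20 nM human CYP3A4 with 25 uM Luciferin-PPXE (at KM) in 200 mM KPO4, preincubated 10 min with compound; NADPH regeneration started a 60 min RT reaction. Luciferin detected by luminescence, normalized to 57 uM ketoconazole as full inhibition.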

Experiment [18] in a line: qHTS Assay for Identification of Small Molecule Agonists for Hypoxia Response Element Signaling Pathway (AID 914; active means well fitted activation curve with a large enough effect in the signal ratio, with a control signal flat, not every such curve was filed as active; the % refers to the signal ratio; further: % of control where 0% means no effect). The settings on record: ME-180 (cervical carcinoma) HRE-bla reporter, beta-lactamase ratio, CoCl2, 17 h; activation: stronger effect = higher value. Summed up:
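AC50 values come from titration-series %Activity, taken as the 460/530nm ratio of CCF4 fluorescence (excitation 405nm). CellSensor HRE-bla ME-180 cells were treated 17 hours at 37 C with compound plus an EC50 level of CoCl2.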

The target in experiment [19] is Cytochrome P450 2C9 (Homo sapiens) (UniProt P11712). In words: qHTS Assay for Inhibitors and Substrates of Cytochrome P450 2C9 (AID 883). Further: on the % scale 0 is the no-effect control and ±100 the full control effect; nearly all actives have a fitted effect of over 60% in size. The method in brief:
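Signal: luciferase luminescence reporting luciferin produced by CYP2C9. Conditions: 10nM enzyme, Luciferin-H 100uM at KM, 25mM KPO4, 37C, 60 min NADPH-driven reaction. Reference: 57uM sulphaphenazole as 100% inhibition.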

A number with no mark means an inactive call. Records with an inconclusive call do not appear. Calls of active or inactive are those of the source. Unless noted, the call rests on the fitted dose curve; in most records, active means well fitted curve in the direction sought with a large enough effect; inconclusive means small, poorly fitted or top-dose-only effect, or another doubt; inactive means no such curve, though single readings can be large; an effect the other way counts as inactive or inconclusive.

Here are results for seven compounds from PubChem BioAssay (NCATS).

Chain of Ubiquitin carboxyl-terminal hydrolase 1 (Homo sapiens) (O94782 whole entry, looked up): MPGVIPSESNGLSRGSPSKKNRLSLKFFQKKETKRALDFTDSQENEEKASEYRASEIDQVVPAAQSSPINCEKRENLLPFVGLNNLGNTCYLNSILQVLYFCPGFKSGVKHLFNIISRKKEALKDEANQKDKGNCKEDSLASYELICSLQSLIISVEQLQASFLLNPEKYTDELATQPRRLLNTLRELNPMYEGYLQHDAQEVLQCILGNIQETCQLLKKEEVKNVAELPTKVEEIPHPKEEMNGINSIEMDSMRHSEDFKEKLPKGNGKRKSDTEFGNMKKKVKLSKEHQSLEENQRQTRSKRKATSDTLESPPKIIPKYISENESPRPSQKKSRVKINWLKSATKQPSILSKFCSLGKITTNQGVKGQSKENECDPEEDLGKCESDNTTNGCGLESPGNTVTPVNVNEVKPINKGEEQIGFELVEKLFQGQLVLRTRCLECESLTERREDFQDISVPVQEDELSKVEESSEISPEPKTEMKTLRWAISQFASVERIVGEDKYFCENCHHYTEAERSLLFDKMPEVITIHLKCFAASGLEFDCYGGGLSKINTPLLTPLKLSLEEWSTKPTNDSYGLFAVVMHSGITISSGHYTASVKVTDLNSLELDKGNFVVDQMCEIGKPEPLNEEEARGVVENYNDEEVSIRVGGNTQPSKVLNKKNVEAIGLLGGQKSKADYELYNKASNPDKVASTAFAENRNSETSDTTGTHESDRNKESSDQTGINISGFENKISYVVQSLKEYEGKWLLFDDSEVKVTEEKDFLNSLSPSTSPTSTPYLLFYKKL
Chain of Cytochrome P450 3A4 (Homo sapiens) (P08684 whole entry, looked up): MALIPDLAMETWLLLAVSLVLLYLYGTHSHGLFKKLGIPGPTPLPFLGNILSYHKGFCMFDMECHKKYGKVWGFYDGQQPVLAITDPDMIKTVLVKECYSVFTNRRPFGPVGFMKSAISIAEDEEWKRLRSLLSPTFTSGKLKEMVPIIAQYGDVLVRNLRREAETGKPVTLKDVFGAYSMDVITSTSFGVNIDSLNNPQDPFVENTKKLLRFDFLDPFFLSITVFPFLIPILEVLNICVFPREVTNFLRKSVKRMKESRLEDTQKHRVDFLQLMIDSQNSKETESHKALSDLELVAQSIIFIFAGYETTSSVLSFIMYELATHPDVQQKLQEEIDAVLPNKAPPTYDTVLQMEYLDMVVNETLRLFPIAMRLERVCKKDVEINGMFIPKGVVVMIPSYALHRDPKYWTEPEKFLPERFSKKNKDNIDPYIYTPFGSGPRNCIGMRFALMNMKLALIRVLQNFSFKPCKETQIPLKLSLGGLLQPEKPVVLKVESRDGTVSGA
Chain of Dual specificity protein kinase CLK4 (Homo sapiens) (Q9HAZ1 whole entry, looked up): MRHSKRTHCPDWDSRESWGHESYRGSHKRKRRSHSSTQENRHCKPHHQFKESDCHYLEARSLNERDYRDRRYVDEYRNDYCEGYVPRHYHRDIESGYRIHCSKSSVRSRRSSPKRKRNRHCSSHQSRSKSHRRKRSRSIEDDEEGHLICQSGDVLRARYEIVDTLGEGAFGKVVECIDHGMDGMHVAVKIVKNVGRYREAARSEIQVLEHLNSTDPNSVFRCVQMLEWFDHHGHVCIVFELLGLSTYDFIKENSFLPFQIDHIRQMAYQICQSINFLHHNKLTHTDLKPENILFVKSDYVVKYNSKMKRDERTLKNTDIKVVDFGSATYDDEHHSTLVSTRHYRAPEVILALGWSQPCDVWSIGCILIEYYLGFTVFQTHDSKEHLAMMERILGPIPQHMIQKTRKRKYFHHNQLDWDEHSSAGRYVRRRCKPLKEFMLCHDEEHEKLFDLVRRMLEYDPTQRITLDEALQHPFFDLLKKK
Chain of Cytochrome P450 2D6 (Homo sapiens) (P10635 whole entry, looked up): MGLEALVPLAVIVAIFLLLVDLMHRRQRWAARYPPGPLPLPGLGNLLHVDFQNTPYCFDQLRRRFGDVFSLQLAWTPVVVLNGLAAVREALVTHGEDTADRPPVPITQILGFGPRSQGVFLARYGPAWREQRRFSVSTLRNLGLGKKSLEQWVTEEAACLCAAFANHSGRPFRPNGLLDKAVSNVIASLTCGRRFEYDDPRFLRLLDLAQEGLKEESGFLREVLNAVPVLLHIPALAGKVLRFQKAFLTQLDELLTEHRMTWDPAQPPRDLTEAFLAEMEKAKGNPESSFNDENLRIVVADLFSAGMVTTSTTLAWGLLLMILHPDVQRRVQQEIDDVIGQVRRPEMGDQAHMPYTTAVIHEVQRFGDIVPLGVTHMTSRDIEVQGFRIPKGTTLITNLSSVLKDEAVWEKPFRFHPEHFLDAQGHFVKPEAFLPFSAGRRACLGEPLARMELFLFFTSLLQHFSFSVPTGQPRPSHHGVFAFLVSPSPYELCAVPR

Turning to `CN(C)c1ccc(-c2nccc(NCc3cccs3)n2)cc1`, the activity change, negative = inhibition in [1] is -18.4%. Moreover, the Potency in experiment [2] is 0.398 µM (active); in experiment [4] it was greater than 46 µM; in experiment [5] it was greater than 46 µM; in experiment [8] it was 0.126 µM (active); in experiment [9], 8.91 µM (active); in experiment [10] it was 5.62 µM (active). In addition, the result in [3] and in experiment [7] was inactive. Besides, the Potency entry in experiment [6] and in experiment [11] was “inactive” throughout.
In the case of `COc1cccc(-c2nc(NCCN3CCOCC3)c3ccccc3n2)c1`, the Potency is greater than 11.4 µM in experiment [12]; greater than 46 µM in experiment [4]; greater than 46 µM in experiment [5]; 15.8 µM (active) in experiment [9]; 15.8 µM (active) in experiment [10]. The activity change, negative = inhibition in experiment [1] was 6.11%. The result in experiment [3] and in experiment [7] was inactive. Moreover, the Potency entry in experiment [6] and in experiment [13] was “inactive” each time.
Turning to `c1ccc(CNc2nc(-c3cccnc3)nc3ccccc23)cc1`, the activity change, negative = inhibition in [1] was -20.2%; in experiment [14] it was -17.2%. Moreover, the Potency is 0.398 µM (active) in experiment [2]; greater than 46 µM in [4]; greater than 46 µM in experiment [5]; 15.8 µM (active) in experiment [8]; 15.8 µM (active) in experiment [15]; 7.08 µM (active) in experiment [9]. Besides, the Potency in experiment [10] was 11.2 µM (active); in [16] it was 5.01 µM (active). In experiment [3], the call was inactive. For the same compound, in [6], the Potency entry was “inactive”.
Turning to `Cc1cnc(CNc2ncnc3ccc(-c4ccccc4C)cc23)cn1`, the Potency in experiment [12] was greater than 11.4 µM; in experiment [2], 6.31 µM (active); in [5], greater than 46 µM; in [17], 3.98 µM (active); in [9], 28.2 µM (active); in experiment [10] it was 25.1 µM (active). Further, in [1], the activity change, negative = inhibition is -14.7%. Further, the outcome in experiment [3] and in experiment [7] was inactive. Further, the Potency entry in experiment [13] and in experiment [11] was “inactive” each time.
For the compound `CN(C)c1ncnc2ccc(-c3cccc(NS(C)(=O)=O)c3)cc12`, the Potency in experiment [12] was greater than 11.4 µM; in [4] it was greater than 46 µM; in experiment [5] it was greater than 46 µM; in [9] it was 11.2 µM (active); in experiment [10], 12.6 µM (active). Besides, the outcome in [3] was inactive. The Potency result in experiment [6], in [13] and in [11] was “inactive” in each case.
As to `COc1cccc(-c2nc(NCc3cccnc3)c3ccccc3n2)c1`, the Potency in [12] is greater than 11.4 µM; in experiment [2], 0.158 µM (active); in experiment [4] it was greater than 46 µM; in experiment [5], greater than 46 µM; in experiment [17], 2 µM (active); in experiment [9], 25.1 µM (active). For the same compound, the Potency in experiment [10] is 17.8 µM (active). Further, the activity change, negative = inhibition in experiment [1] was -1.11%. Besides, the compound was classed as inactive in [3] and in experiment [7]. Further, in experiment [6], the Potency result is “inactive”. Moreover, the activation in experiment [18] is -25.6%.
For `N#CCCn1c(=O)c(-c2ccc(Cl)cc2)nc2cnc(N3CCOCC3)nc21`, the activity change, negative = inhibition was 0.155% in experiment [1] and 5.23% in experiment [14]. The results for the Potency in [2] and in experiment [5] were 15.8 µM (active) and greater than 46 µM, respectively. The compound was called inactive in experiment [3]. Besides, the Potency entry in [13], in experiment [19], in experiment [9], in [10], in experiment [16] and in experiment [11] was “inactive” each time. For the same compound, in experiment [18], the activation was 22.6%.
